Only some compounds are listed: those with a hit (about 6.1% of all), similar ones and a draw of the others.
RORgamma inh – ROR gamma (mouse) transcription inhibition; P51450; Drosophila S2 Gal4-RORgamma UAS-luciferase reporter, 20 h; Potency, µM (series often up to 53.6 µM), for inactives: at the top dose activity change, negative = inhibition, actives largely listed as inhibitors; 310,000 tested, 5.4% active; AID 2551; further: on the % scale 0 is the no-effect control and ±100 the full control effect; nearly all actives have a fitted effect of over 60% in size
Target sequence (P51450 whole entry, looked up, the tested form may be a part): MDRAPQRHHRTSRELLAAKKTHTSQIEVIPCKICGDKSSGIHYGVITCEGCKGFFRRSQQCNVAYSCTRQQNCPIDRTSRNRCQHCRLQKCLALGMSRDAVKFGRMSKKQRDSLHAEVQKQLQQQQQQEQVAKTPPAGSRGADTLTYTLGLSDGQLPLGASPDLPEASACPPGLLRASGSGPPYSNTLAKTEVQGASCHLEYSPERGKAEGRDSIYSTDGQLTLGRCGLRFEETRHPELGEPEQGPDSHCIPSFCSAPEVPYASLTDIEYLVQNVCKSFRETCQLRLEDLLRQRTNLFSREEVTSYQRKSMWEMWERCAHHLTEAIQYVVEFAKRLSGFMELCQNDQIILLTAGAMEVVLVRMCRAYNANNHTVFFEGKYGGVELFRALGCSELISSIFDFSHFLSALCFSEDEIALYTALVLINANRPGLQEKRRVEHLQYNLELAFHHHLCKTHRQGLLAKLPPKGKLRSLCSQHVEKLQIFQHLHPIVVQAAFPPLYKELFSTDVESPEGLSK
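Luminescence from a UAS-regulated Photinus luciferase reporter in stably transfected Drosophila Schneider cells is measured; decreased signal marks ROR gamma inhibition. Fusion expression is induced by 700 uM copper sulfate for 20 hr.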
ATXN viability – reduces viability in counter-screen for ATXN expression inhibitors | S2 cells (HEK-293 line with an ATXN2-luciferase reporter) viability, CellTiter-Fluor protease fluorescence, 24 h | Potency, µM (top dose mostly 56.7 µM), hits mostly cytotoxic | AID 651635 | 400,000 tested, 0.49% active; further: nearly all actives have a fitted effect of over 40% in size
HepG2 viability – HepG2 cytotoxicity, counter-screen for TGF-b inhibitors | HepG2 CAGA-GFP viability, ATP luminescence, 18 h | Potency, µM (series often up to 46.1 µM), without a hit: at the top dose activity change, negative = cytotoxicity, most hits filed as cytotoxic | 410,000 tested, 0.76% active
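HepG2 CAGA-GFP cells (1000/well, DMEM with 1% FBS) received compound, then TGF-beta at 500 pg/mL final, and were incubated 18 hours at 37 degrees C. Viability was read by CellTiter-Glo luminescence. Media-only wells were set as complete cell-killing and DMSO as no toxicity.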
ATXN2 expr inh – inhibitors of ATXN2 expression | HEK-293 ATXN2-luciferase reporter, luminescence, 24 h | Potency, µM (highest dose often 57 µM), for the others: at the top dose activity change, negative = inhibition, most hits filed as inhibitors | 360,000 tested, 0.72% active; further: on the % scale 0 is the no-effect control and ±100 the full control effect; nearly all actives have a fitted effect of over 55% in size
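ATXN2-luciferase reporter cells (luciferase flanked by upstream and downstream ATXN2 gene portions) were treated 24 h at 37 °C with compounds at up to 57 uM. SteadyGlo luminescence gave expression; GF-AFC fluorescence gave viability.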
TGFb inhibitor – TGF-b pathway inhibition | HepG2 CAGA-GFP TGF-b/SMAD3 reporter, GFP fluorescence, 18 h; TGF-beta stimulated, 500 pg/mL final | Potency, µM (highest dose often 46.1 µM), for inactives: top-dose activity, negative = inhibition, hits mostly inhibitors | 410,000 tested, 1.2% active; further: on the % scale 0 is the no-effect control and ±100 the full control effect; nearly all actives have a fitted effect of over 65% in size
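Cell-based qHTS in HEPG2 carrying a CAGA-GFP Smad reporter; compounds added before 500 pg/mL final TGF-beta, 18 h incubation at 37 degrees C, GFP fluorescence quantified per cell by imaging cytometry.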
Gal4-VP16 FLuc – counter-screen for ROR gamma inhibitors: Gal4-VP16 reporter; Drosophila S2 Gal4-VP16 UAS-luciferase, luminescence, 20 h; Potency, µM (doses to about 53.6 µM), for inactives: at the highest dose activity, negative = inhibition, actives largely listed as inhibitors; 310,000 tested, 3.5% active; AID 2546;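 further: Gal4-VP16 expression switched on by copper sulfate through the metallothionein promoter; on the % scale 0 is the no-effect control and ±100 the full control effect; nearly all actives have a fitted effect of over 50% in size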
* marks the source's active call; other numbers are inactive results; i = inactive; u = inconclusive; x = no result shown; [ ] = remark or other dose. The call rests on the fitted dose curve; in most records, active means well fitted curve in the direction sought with a large enough effect; inconclusive means small, poorly fitted or top-dose-only effect, or another doubt; inactive means no such curve, though single readings can be large; an effect the other way counts as inactive or inconclusive. Potency means the concentration at half of the fitted maximal effect.

SMILES	RORgamma inh	ATXN viability	HepG2 viability	ATXN2 expr inh	TGFb inhibitor	Gal4-VP16 FLuc
C/C(=N\NC(=O)C1CC1(c1ccccc1)c1ccccc1)c1cccc([N+](=O)[O-])c1 (configuration not stated)	9%	i	-1%	-5%	8%	-2%
CCCn1nc(C(=O)Nc2nc3ccccc3[nH]2)c2ccccc2c1=O	13µM*	i	-11%	-23%	-3%	20µM*
Cc1cccc2c1-c1sc(C(=O)Nc3ccccc3N3CCN(C)CC3)cc1CO2	u	u	16µM*	28µM*	u	-13%
Cc1nn2c3c(cnc2c1-c1ccc(F)cc1)C(=O)CC(c1ccccc1)C3 (configuration not stated)	x	i	-8%	0%	-10%	x
CSCC[C@@H]1NC(=O)C/C=C\[C@@H](C)COC(=O)[C@H](C)COC1=O	-21%[10 µM]	x	x	x	x	-1%[10 µM]
COc1ccc(C[C@H]2CN3C(=NC[C@H]3Cc3ccccc3)N2CCNC(=O)CCC2CCCCC2)cc1	-36%	35µM*	-103%	35µM*	u	6%
CS(=O)(=O)c1ccc(-c2cnc(N)c(C(=O)Nc3ccccc3)n2)cc1	x	x	x	-12%	x	x
Cc1ccc(Oc2c(C(N)=O)cc([N+](=O)[O-])cc2[N+](=O)[O-])cc1	2.8µM*	u	-83%	u	u	2.5µM*
O=C(Nc1nnc(-c2ccccc2Cl)o1)c1nc2ccccc2s1	1.1µM*	u	-34%	-18%	-21%	u
O=C(O)c1cc(O)c2c(c1)[C@@H]([C@H]1c3cc(C(=O)O)cc(O)c3C(=O)c3c(O[C@@H]4O[C@H](CO)[C@@H](O)[C@H](O)[C@H]4O)cccc31)c1cccc(O[C@@H]3O[C@H](CO)[C@@H](O)[C@H](O)[C@H]3O)c1C2=O	x	i	-27%	-2%	14µM*	x
Cc1nc2ccccc2n1Cc1ccccc1Br	u	u	-20%	u	u	13µM*
CCOC(=O)/C(=N/Nc1ccc(C)cc1)S(=O)(=O)c1ccc(Cl)cc1	u	i	4%	60%	0%	-2%
O=C(Nc1nsc(-c2ccccc2)n1)c1ccc(F)cc1	-25%	i	2.8µM*	35%	-5%	15%
COc1cc(=O)n2c(c1C(=O)NC(C)c1ccco1)CCN(C(=O)c1ccc3c(c1)OCCO3)CC2 (configuration not stated)	x	i	x	x	x	x
CCCn1c(=O)sc2cc(NC(=O)COc3ccc(Cl)cc3)ccc21	x	u	-21%	u	u	x
O=S(=O)(Nc1cccc(Cl)c1)c1ccc2[nH]c3c(c2c1)CCCCCC3	x	x	20µM*	u	11µM*	x
Cc1ccc(NC(=O)c2sc3ncn(Cc4cccc(F)c4)c(=O)c3c2C)c(Br)c1	x	i	-21%	5%	-2%	x
CC(=O)Nc1cccc(NC(=O)CN2C(=O)CCSc3ccccc32)c1	x	i	-3%	4%	25%	x
Clc1ccc2nc(CSc3nnc(-c4c[nH]c5ccccc45)o3)cn2c1	x	i	-4%	9%	0%	x
CCOc1ccc(C(=O)NC(=S)Nc2ccccc2N2CCC(C)CC2)cc1[N+](=O)[O-]	1µM*	i	-2%	6%	25%	3.2µM*
Cn1c(C(C#N)C(=O)c2sc3ccccc3c2Cl)nc2ccccc21 (configuration not stated)	1.8µM*	u	-35%	-25%	-29%	4.5µM*
COc1cc(O)c(C(CC(=O)N2CCCCC2)c2ccc3c(c2)OCO3)c(OC)c1 (configuration not stated)	14µM*	i	7%	2%	-10%	-5%
CCC[n+]1c(/C=C/c2c(OC)cc(OC)cc2OC)ccc2ccccc21	x	x	-37%	x	49%	x
CCOC(=O)C1(CCc2ccccc2)CCN(Cc2nccn2CC)CC1	7.1µM*	i	-1%	-23%[11.3 µM]	u	11µM*
O=C(N/N=C/c1ccc([N+](=O)[O-])o1)c1ccc2c(c1)OCO2	4.5µM*	i	11µM*	10µM*	16µM*	10µM*
SMILES	RORgamma inh	ATXN viability	HepG2 viability	ATXN2 expr inh	TGFb inhibitor	Gal4-VP16 FLuc
O=C1C(Cc2ccc(O)cc2)NC(=S)N1C1CCCCC1 (configuration not stated)	7%	i	10%	1%	2%	-16%
O=C(C[n+]1cccc(Br)c1)c1ccc(F)cc1	x	x	10%	x	0%	x
Cc1ccc(C)c(Cn2c(=O)cc(C)c3c(C)nn(-c4cccc(F)c4)c32)c1	x	i	-15%	4%	-4%	x
O=[N+]([O-])c1ccc(/C=N/Nc2nc(N3CCCCCC3)nc(N3CCCCCC3)n2)o1	11µM*	u	-2%	0%	-38%	u
CCCOc1ccc(CNC(=O)C2CCCN(c3nc4c(C)cc(C)cc4s3)C2)cc1 (configuration not stated)	x	x	-1%	x	2%	x
Cc1c(C(C)(C)C)s/c(=N/S(=O)(=O)c2ccccc2)n1C	35%	i	-4%	x	-6%	7%
CSc1ccc2c(c1)C(N1CCN(C)CC1)Cc1ccc(F)cc1S2 (configuration not stated)	x	i	-130%	x	u	x
C=C(C)COc1ccc(-c2[nH]ncc2-c2ccc(OC)c(OC)c2)c(O)c1	1.8µM*	x	-44%	u	u	2.5µM*
Cc1cccc(NC(=O)Cn2c(=O)n(CCCCCC(=O)NCc3ccccc3)c(=O)c3sccc32)c1	x	22µM*	-47%	u	u	x
CC(C)=CCC[C@H](C)CC1Cc2[nH]c(=S)[nH]c(=O)c2C(c2ccc(F)cc2)O1 (some centres not stated)	x	u	14µM*	-7%	13µM*	x
Cc1cc(SCC(=O)N/N=C/c2ccc(O)c(O)c2)nc2ccccc12	17%	u	-21%	-10%	-24%	-24%
CC(C)c1ccc(C(=O)CC2(O)C(=O)N(CCc3ccccc3)c3ccc(Cl)cc32)cc1 (configuration not stated)	x	u	-104%	u	16µM*	x
CCCN(Cc1cccs1)C(=O)Nc1ccc(OCC)cc1	x	x	-15%	x	-6%	x
O=C(Nc1nnc(-c2ccncc2)o1)c1ccc2ccccc2c1	1.1µM*	i	-21%	-28%	-15%	0.56µM*
CS(=O)(=O)c1ccc(-c2cn3ccccc3n2)cc1	x	i	x	23%	x	x
COc1cc(O)c(C(CC(=O)N2CCN(c3ccccc3)CC2)c2ccc(N(C)C)cc2)c(OC)c1 (configuration not stated)	-18%	i	-1%	-2%	u	-1%
COc1cc(OC)cc(-c2nnc3n2N=C(c2c(OC)cccc2OC)CS3)c1	34%	x	x	x	x	26%
COc1ccccc1OCC(=O)N/N=C/C=C/c1ccc([N+](=O)[O-])o1	11µM*	u	-76%	u	10µM*	10µM*

Screening results: PubChem, National Center for Advancing Translational Sciences (NCATS)
